Data published in PubChem BioAssay (Tox21).
Inconclusive results are not listed. Where a call stands in place of a potency, no number is given. Values without a mark were called inactive. The source made the active and inactive calls. Calls come from the whole dose curve; as a rule, active = well fitted activation curve with a large enough effect in the repeat runs; inconclusive = weak or mixed curves; inactive = flat fitted curve, though single readings scatter.
Potency is the fitted concentration of half-maximal effect.

Test: A CellTox Green Cytotoxicity Assay to monitor cytotoxicity in HEK293 cells - 8 hour (AID 1224884); note: nearly all actives have a fitted effect of over 35% in size
Conditions: CellTox Green fluorescence; series mostly up to 76.8 µM
Excerpt: National Center for Advancing Translational Sciences [NCATS]
NIH Chemical Genomics Center [NCGC]
U.S. Environmental Protection Agency [EPA]
National Institutes of Environmental Health Sciences [NIEHS]
National Toxicology Program [NTP]
Cell-based models are critical for drug discovery. Determining the natural cytotoxic effects resulting from test compounds is an essential research activity. A CellTox Green Cytotoxicity Assay to monitor cytotoxicity in real time of continues cell culture during 40 hours of the compound treatment was used to screen Tox21 10K library compounds in Hek293 cells. CellTox Green Cytotoxicity Assay is a nonlytic, homogeneous, biofluorescent method to measure cytotoxicity in cell culture after experimental manipulation. The assay system uses a proprietary asymmetric cyanine dye that is excluded from viable cells but preferentially stains the dead cell's DNA. […] Viable cells produce no appreciable increases in fluorescence. Therefore, the fluorescence signal produced by the binding interaction with dead cell DNA is proportional to cytotoxicity.
The mixture of Hek293 cell suspension and reagents were dispensed at 600cells/6 ul/well in 1536-well tissue culture treated black solid bottom plates using a Multidrop dispenser. After the assay plates were incubated at a 37 C/5% CO2 incubator for 5 hours, 23 nL of compounds dissolved in DMSO, positive and negative controls was transferred to the assay plate by a pintool work station. The plates were incubated at 37 C for 40 hours. The fluorescence intensity were measured at 0h, 8h, 16h, 24h, 32h and 40h time points using ViewLux plate reader during compound treatment.
With `CCCOc1ccc(S(=O)(=O)N2CCN(CC)CC2)cc1-c1nc2c(CC)n(Cc3ccccn3)nc2c(=O)[nH]1` the Potency was “inactive”.
For `Cc1nc2ccccc2s1`, the Potency was “inactive”.
For `CC(=O)Nc1ccccc1C`, the Potency was “inactive”.
In the case of `CNC(=O)N(c1ccccc1)c1ccccc1`, the Potency is reported as “inactive”.
In the case of `CCC(C(=O)OCCN(CC)CC)c1ccccc1` (stereo not given), the Potency is reported as “inactive”.
With `CC(COc1ccc(C(C)(C)C)cc1)OS(=O)OCCCl` (stereo not given) the Potency was “inactive”.
With `COC(=O)Nc1nc2ccc(C(=O)c3cccs3)cc2[nH]1` the Potency was “inactive”.
For `O=Cc1c(Cl)cccc1Cl`, the Potency was “inactive”.
With `Nc1ccc(S(=O)(=O)O)cc1` the Potency was “inactive”.
In the case of `CO[C@H]1C=CO[C@@]2(C)Oc3c(C)c(O)c4c(O)c(c5c(c4c3C2=O)=NC2(CCN(CC(C)C)CC2)N=5)NC(=O)/C(C)=C\C=C/[C@H](C)[C@H](O)[C@@H](C)[C@@H](O)[C@@H](C)[C@H](OC(C)=O)[C@@H]1C`, the Potency is reported as “inactive”.
Work on `CCCC(=O)O[C@]1(C(=O)COC(=O)CC)CC[C@H]2[C@@H]3CCC4=CC(=O)CC[C@]4(C)[C@H]3[C@@H](O)C[C@@]21C` yielded a cytotoxicity increase of -4.08% [at 15.8 µM].
In the case of `CCCCCCOC(=O)CCCCCCCC(=O)OCCCCCC`, the Potency is reported as “inactive”.
With `NC(=O)Nc1ccc(Cl)c(Cl)c1` the Potency was “inactive”.
In the case of `Cc1cc2nc3ccc(=[N+](C)C)cc-3sc2cc1N`, the Potency is reported as “inactive”.
In the case of `CCOC(=O)N1CCC(n2c(=O)[nH]c3cc(Cl)ccc32)CC1`, the Potency is reported as “inactive”.
With `CCOC(=O)/C=C/C(=O)O` the Potency was “inactive”.
For `N#C[C@@H]1C[C@@H]2C[C@@H]2N1C(=O)[C@@H](N)C12CC3CC(CC(O)(C3)C1)C2`, the Potency was “inactive”.
For `C/C=C(\C)C(=O)OCCC(C)CCC=C(C)C` (stereo not given), the Potency was “inactive”.
With `CCC(C(=O)OCCOCCN(CC)CC)c1ccccc1` (stereo not given) the Potency was “inactive”.
In the case of `CCOC(=O)c1ccccc1OC`, the Potency is reported as “inactive”.
With `CCCCCCCCCCCCCCC[C@H](O)[C@@H](N)CO` the Potency was 23.9 µM (active).
In the case of `CCn1nc(C)c2c1C(=O)NCC(c1ccc(O)cc1)=N2`, the Potency is reported as “inactive”.
With `CCCCCCCCCCOS(=O)(=O)O` the Potency was “inactive”.
With `Cc1cc(C(=C2C=CC(=Nc3ccc(S(=O)(=O)O)cc3S(=O)(=O)O)C=C2)c2ccc(Nc3ccc(S(=O)(=O)O)cc3)cc2)ccc1N` the Potency was “inactive”.
In the case of `Nc1ccc(Cl)cc1[N+](=O)[O-]`, the Potency is reported as “inactive”.
In the case of `CCCCOC(=O)CCS`, the Potency is reported as “inactive”.
With `C/C(=N/NC(=O)c1ccncc1)C(=O)O` the Potency was “inactive”.
With `CC(=O)N(c1onc(C)c1C)S(=O)(=O)c1ccc(N)cc1` the Potency was “inactive”.
With `O=C(C(=O)c1ccccc1)c1ccccc1` the Potency was “inactive”.
With `COc1ccc(C(=O)c2cccc(O)c2)c(OC)c1` the Potency was “inactive”.
For `CC(=O)Nc1ccc(N)cc1`, the Potency was “inactive”.
In the case of `O=c1[nH]c2ccc(S(=O)CCN3CCC(Cc4ccc(F)cc4)CC3)cc2o1` (stereo not given), the Potency is reported as “inactive”.
With `CC1=CC(=O)CC(C)(C)C1(O)/C=C/C(C)=C\C(=O)O` (stereo not given) the Potency was “inactive”.
In the case of `Cc1nccn1-c1ccc(Sc2cccc(C3(C(N)=O)CCOCC3)c2)cc1`, the Potency is reported as “inactive”.
For `CCC(C)=O`, the Potency was “inactive”.
In the case of `CCCC1C(CC)=CC(CC)=CN1c1ccccc1` (stereo not given), the Potency is reported as “inactive”.
For `Cc1ccc(S)cc1`, the Potency was “inactive”.
In the case of `Oc1ccc(Nc2ccccc2)cc1`, the Potency is reported as “inactive”.
In the case of `CCOC(=O)OCC`, the Potency is reported as “inactive”.
In the case of `C=CC(=O)NCOCC(C)C`, the Potency is reported as “inactive”.
